Bioassay records as filed in PubChem.
Compounds with a hit are over-represented: about 18% of the library has one in this group of screens.
VDR inh: inhibitors of human vitamin D receptor. P11473. VDR-SRC2-3 peptide fluorescence polarization, 2 h. Potency, µM, inactives show max response, negative = inhibition, usual class: inhibitors. hit rate 0.93% among 400,000
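Two reagent solutions held at 4 deg C in the dark were dispensed, compounds pinned at 23 nl, and the mixture incubated 2 h at room temperature. Read-out: fluorescence polarization of VDR–SRC2-3 peptide binding.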
TDP1 inh: inhibitors of human tyrosyl-DNA phosphodiesterase TDP1. Q9NUW8. hit rate 0.28% among 350,000. recombinant TDP1, AlphaScreen DNA substrate cleavage. Potency, µM (doses to about 130 µM), for inactives: at the highest dose activity change, negative = inhibition, hits mostly inhibitors; note: nearly all actives have a fitted effect of over 40% in size
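Compounds were preincubated with Tdp1 (1 nM final) for 15 min at room temperature before substrate (15 nM final) started a 5 min reaction; beads (10 ug/ml final) were then added for 10 min before AlphaScreen detection.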
PLK1 PBD inh: inhibitors of human PLK1 polo-box domain binding | P53350 | Potency, µM, inactives show max response, negative = inhibition, hits mostly inhibitors | Plk1 PBD binding of FITC phosphopeptide, fluorescence polarization | AID 720504 | hit rate 2.8% among 360,000; note: series mostly up to about 57 µM; nearly all actives have a fitted effect of over 65% in size
DT40 TDP1 CPT: growth inhibition of DT40 Tdp1-/-;hTDP1 cells with camptothecin (screen for TDP1 inhibitors). chicken DT40 Tdp1-/-;hTDP1 cells + 20 nM CPT, ATP luminescence, 48 h. Potency, µM (highest dose often 46.2 µM), for inactives: at the highest dose activity change, negative = growth inhibition, most hits filed as inhibitors. hit rate 12% among 420,000; note: nearly all actives have a fitted effect of over 55% in size
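Chicken DT40 Tdp1-/- cells complemented with human TDP1, 400 cells/well, exposed to compounds plus 20 nM camptothecin for at least 48 h at 37 C; viability read as ATP content by CellTiter-Glo luminescence.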
DT40 TDP1 no CPT: qHTS for Inhibitors of human tyrosyl-DNA phosphodiesterase 1 (TDP1): qHTS in cells in absence of CPT | hit rate 15% among 420,000 | DT40 Tdp1-/- hTDP1 cells, no CPT, ATP luminescence, 48 h | Potency, µM (doses to about 46.2 µM), for the others: at the top dose activity change, negative = growth inhibition, hits mostly inhibitors; note: nearly all actives have a fitted effect of over 55% in size
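A cellular qHTS used chicken DT40 cells lacking endogenous Tdp1 but carrying stably transfected human TDP1. Compounds were applied without camptothecin, and cell growth kinetics were judged by ATP-dependent luminescence after ≥48 hr.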
GCN5L2 inh: inhibitors of human GCN5L2 histone acetyltransferase; Potency, µM (highest dose often 58.9 µM), for inactives: at the top dose activity change, negative = inhibition, actives largely listed as inhibitors; GCN5L2 HAT assay, ThioGlo1 CoA-SH fluorescence; AID 504327; hit rate 0.21% among 390,000; Q92830
Target sequence (Q92830 whole entry, looked up): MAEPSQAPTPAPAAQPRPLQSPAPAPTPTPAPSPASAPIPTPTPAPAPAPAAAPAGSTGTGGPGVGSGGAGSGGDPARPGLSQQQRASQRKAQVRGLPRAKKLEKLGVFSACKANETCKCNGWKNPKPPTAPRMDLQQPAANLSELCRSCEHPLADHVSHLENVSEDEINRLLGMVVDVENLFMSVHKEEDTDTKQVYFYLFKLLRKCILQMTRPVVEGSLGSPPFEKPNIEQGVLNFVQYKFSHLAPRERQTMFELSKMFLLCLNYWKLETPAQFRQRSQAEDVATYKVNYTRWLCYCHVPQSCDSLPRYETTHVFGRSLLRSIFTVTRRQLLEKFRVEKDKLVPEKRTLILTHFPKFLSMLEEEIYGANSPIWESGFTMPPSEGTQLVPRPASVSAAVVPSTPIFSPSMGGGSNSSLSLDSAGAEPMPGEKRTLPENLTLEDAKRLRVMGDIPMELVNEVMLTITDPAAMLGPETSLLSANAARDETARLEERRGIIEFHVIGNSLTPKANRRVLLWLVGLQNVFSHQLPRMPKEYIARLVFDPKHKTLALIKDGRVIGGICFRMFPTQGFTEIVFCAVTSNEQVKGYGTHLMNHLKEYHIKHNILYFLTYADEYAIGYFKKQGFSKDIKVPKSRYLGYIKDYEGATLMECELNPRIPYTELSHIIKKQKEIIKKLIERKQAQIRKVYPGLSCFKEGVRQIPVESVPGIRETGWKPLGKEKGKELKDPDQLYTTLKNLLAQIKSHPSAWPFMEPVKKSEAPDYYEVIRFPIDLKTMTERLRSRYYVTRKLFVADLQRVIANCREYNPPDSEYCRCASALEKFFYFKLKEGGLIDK
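Free CoA generated was detected with ThioGlo1 (50uM) fluorescence at Ex340nm/Em540nm, read immediately and after 20 min at room temperature. Enzyme, 20 nM in HEPES pH 7.5 buffer, saw compounds 15 min before adding 75uM H3(1-25) peptide and 70uM acetyl-CoA.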
* marks the source's active call; other numbers are inactive results; ? = inconclusive; . = not tested or not shown; ! = not active in a repeat; [ ] = another dose, or the depositor's remark. Calls come from the whole dose curve; as a rule, active = well fitted curve in the direction sought with a large enough effect; inconclusive = small, poorly fitted or top-dose-only effect, or another doubt; inactive = no such curve, though single readings can be large; an effect the other way counts as inactive or inconclusive. % is set by controls: 0 for no effect and ±100 for the full control effect; potency is the fitted concentration of half-maximal effect.

SMILES	VDR inh	TDP1 inh	PLK1 PBD inh	DT40 TDP1 CPT	DT40 TDP1 no CPT	GCN5L2 inh
O=C(NCc1ccco1)c1cc(-c2cccs2)on1	2%	-2%	-4%	8.9µM*	14µM*	-8%
CCOC(=O)N(C)C[C@@H]1OCc2ccccc2-c2c(n(C)c3ccccc23)C(=O)N([C@H](C)CO)C[C@H]1C	.	.	-14%	?	?	.
CCCCNC(=O)CCC(=O)Nc1ccc2nc(N3CCC(C)CC3)cc(C)c2c1	3%	5%	-3%	?	?	-8%
C=CC[C@H](CC(=O)NCCO)C(=O)NC[C@@H](OC(=O)[C@@H](CC=C)Cc1ccc(F)cc1)c1ccccc1	-31%	1%	-6%	?	?	-8%
c1ccc2c(c1)OCCOCCOCCOCCOc1ccccc1OCCOCCOCCO2	-20%	3%	-8%	15µM*	18µM*	0%
COc1ccccc1CNc1ncnc2sc(C(=O)N(C)C(C)C)c(C)c12	.	.	.	-4%[9.04 µM]	?	.
O=C(CN1C(=O)NC2(CCCc3ccccc32)C1=O)NCc1cccs1 (centres undefined)	1%	0%	-7%	9%	16%	-1%
Cc1onc(-c2c(F)cccc2Cl)c1C(=O)Nc1cccc2nsnc12	-18%	.	-9%	16µM*	3.7µM*	-11%
COC(=O)c1ccccc1NC(=O)CCC(=O)N1CC(C)Oc2ccc(C)cc21 (centres undefined)	0%	.	2%	15µM*	?	-22%
Cc1ccc(NC(=O)Cn2c(=O)n(CCc3ccccc3)c(=O)c3c4c(sc32)CCCC4)cc1C	0%	6%	.	8%	-3%	-4%
COc1ccc(C2Nc3ccccc3C(=O)N2Cc2ccc(C(C)(C)C)cc2)cc1COc1ccc(NC(C)=O)cc1 (centres undefined)	.	1%	.	.	.	.
Cc1ccc(CSC2=Nc3ccccc3C3=NC(CCC(=O)NCCc4ccccc4)C(=O)N23)cc1 (centres undefined)	-8%	-2%	.	?	?	-7%
COc1cccc2sc(N(Cc3cccnc3)C(=O)Cc3ccccc3)nc12	5%	3%	.	?	?	-10%
CCc1ccccc1NC(=O)N1CCN(Cc2nc3ccc(C)cc3o2)CC1	7%	-4%	.	-4%	-13%	0%
COc1ccc(NC(=O)c2cc(-c3ccccn3)nc3ccccc23)cc1S(=O)(=O)N(C)C	-8%	1%	-4%	?	9.2µM*	-4%
Cc1cc(C)n2nc(SCc3cccc(S(=O)(=O)N(C)C)c3)nc2n1	?	.	-20%	?	15µM*	-4%
COc1ccc(C(C(=O)NC2CCCCC2)N(CC2CCCO2)C(=O)C2COc3ccccc3O2)cc1OC (centres undefined)	-13%	4%	-1%	-26%	?	1%
CCN(CC)C(=O)c1ccc(COc2ccccc2Cl)o1	-6%	.	-2%	-20%	16µM*	-6%
Cc1ccc([C@H]2C(C(=O)O)=CC[C@@H](c3ccc4c(c3)OCO4)N2S(=O)(=O)c2ccc(C)cc2)cc1	-15%	1%	-4%	-23%	-28%	0%
COc1ccc(-c2csc(NC(=S)NC(=O)c3cc4ccccc4o3)n2)cc1Br	1%	6%	-1%	-12%	4%	4%
COc1cc(NC(=O)c2ccc(-c3ccnn3C)c3ccoc23)cc(OC)c1OC	.	.	-1%	?	21µM*	.
CN(Cc1ccccc1)c1nc2c(c(=O)n(C)c(=O)n2C)n1CCCc1ccccc1	-6%	2%	-15%	23µM*	16µM*	-7%
Cc1ccc(Cl)cc1NC(=O)Cn1c(SCC(=O)NCc2ccccc2)nc2ccccc21	3%	6%	.	?	?	9%
CC(=O)N1CCN(C2=NC(=O)/C(=C/c3ccc(OS(=O)(=O)c4ccccc4)cc3)S2)CC1	50µM*	6%	-20%	21µM*	?	2%
Cc1[nH][nH]c(=O)c1C(c1ccc(-c2ccc(Cl)c(C(=O)O)c2)o1)c1c(C)[nH][nH]c1=O	40µM*	?	?	-12%	-9%	-22%
SMILES	VDR inh	TDP1 inh	PLK1 PBD inh	DT40 TDP1 CPT	DT40 TDP1 no CPT	GCN5L2 inh
CC1CCCC1/C(=N/O)c1ccccc1 (centres undefined)	8%	.	-6%	-26%	-6%	-23%
O=C(NN1CCCCC1)c1cnn2c(C(F)F)cc(-c3ccccc3)nc12	-2%	8%	-3%	?	?	-14%
COc1ccc2cc(-c3[nH]ncc3CN3CCCC3c3nonc3C)ccc2c1 (centres undefined)	-12%	8%	-19%	?	23µM*	-9%
O=C1OC2C[C@H]1[C@@H]1C(=O)N(Cc3ccccc3)CCC1C2I (some centres undefined)	7%	12%	.	.	.	16%
O=C(NCC1CCCO1)C1CCN(S(=O)(=O)c2ccc(Br)cc2)CC1 (centres undefined)	0%	4%	2%	-10%	10%	-15%
COc1cc(C(=O)NCC(c2ccco2)N2CCCC2)ccc1OCc1ccc(Cl)cc1Cl (centres undefined)	-12%	.	2%	?	23µM*	.
O=C(Nc1cc(S(=O)(=O)Nc2ccccc2F)ccc1Cl)c1ccc(F)cc1F	1%	0%	-7%	-1%	?	-5%
O=C(Nc1nc(-c2ccc(Cl)cc2)cs1)c1cccnc1	-19%	0%	12µM*	?	18µM*	-5%
Cc1ccc(CN2CCSc3ccc(C(=O)N4CCN(c5cccc(C)c5C)CC4)cc32)cc1	-19%	1%	.	8.2µM*	5.2µM*	-2%
CCn1cc(C(=O)NCCCN(C)c2ccccc2)c(=O)c2cc(S(=O)(=O)N(C)C)ccc21	-13%	10%	-11%	16µM*	?	1%
CCCCNC(=O)Oc1c(Br)cc2sc(=O)oc2c1Br	.	.	.	.	.	-42%
Cc1ccc(CCNC(=O)C2CCN(S(=O)(=O)c3cccc4nsnc34)CC2)cc1	2%	-7%[56.1 µM]	-7%	-12%	-18%	-7%
COc1cccc(C(=O)Nc2cccc(C(C)=O)c2)c1	7%	-3%	-1%	22%	-4%	2%
O=C(CN1C(=O)c2cccc3cccc1c23)N1CCN(c2ccccc2)CC1	19%	0%	-5%	-18%	-11%	-16%
COc1cccc(Cn2c(=O)c(-c3cccc(C#N)c3)nc3cnc(OC)nc32)c1	-6%	.	.	-6%	30%	-14%
O=C(C(Sc1ccccc1)c1ccccc1)N1CCN(c2ccccc2F)CC1 (centres undefined)	4%	-7%	-19%	?	23µM*	-8%
Cc1ccc(C)c(NC(=O)CCN2C(=O)c3ccccc3Sc3ncccc32)c1	2%	0%	.	?	18µM*	-3%
Cc1ccc(-c2cc(-c3ccc(F)cc3)nc(N)c2C#N)o1	1%	-5%	-10%	?	18µM*	?
O=C(NCc1ccc2c(c1)OCO2)Nc1ccc([N+](=O)[O-])cc1	8%	2%[56.1 µM]	-5%	21µM*	4.1µM*	-6%
